Among all 320,000 compounds or so, about 2,100 (0.66%) were called active. Not shown: some 53% with an inconclusive outcome. This is one part of a sample in which actives are shown more often than they occur. The call rests on the fitted dose curve; in most records, active means well fitted inhibition curve with a large enough effect in the signal ratio, with a control signal flat (not every such curve was filed as active); inconclusive means small, poorly fitted or top-dose-only effect, or effect the other way, or a change in a side signal; inactive means flat fitted curve, though single readings scatter; the % refers to the signal ratio.
assay: qHTS Assay for Lipid Storage Modulators in Drosophila S3 Cells; settings: BODIPY lipid droplet fluorescence, 18-24 h, cells fed with added oleic acid; cell number change: measured here: cell count max response; series mostly up to 46.1 µM; lipid storage change, negative = inhibition: at the top concentration;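 on cell number change: cells counted by Cell Tracker Red CMTPX staining in the red channel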; on lipid storage change, negative = inhibition: on the % scale 0 is the no-effect control and ±100 the full control effect
In short: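 Laser-scanning cytometry quantifies lipid droplet accumulation (500–530 nm total intensity; droplet/cell object ratio) in oleic acid-fed (400 uM added) Drosophila S3 cells treated with a concentration series. 20 uM Triacsin C defined 100% inhibition.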
Potency means the concentration at half of the fitted maximal effect.

Row | SMILES | lipid storage change, negative = inhibition | cell number change [%] | Potency | outcome
1 | O=C(COC(=O)C1CCCN1C(=O)c1cccs1)Nc1ccc2c(c1)OCO2 (configuration not stated) | 17.5% (inactive) | 11.1 |  | 
2 | Cn1c(Sc2ccc(C(=O)O)cc2[N+](=O)[O-])nnc1-c1ccccc1 | 4.13% (inactive) | 9.56 |  | 
3 | Cc1cccc(N2CCN(S(=O)(=O)c3ccc4c(c3)CCCN4C(=O)C3CCC3)CC2C)c1 (configuration not stated) | 6.82% (inactive) | -10.2 |  | 
4 | Cc1cc(C)n(CCC(=O)N=Nc2c(O)[nH]c3ccc(Br)cc23)n1 | 4.25% (inactive) | -11.1 |  | 
5 | Cc1ccc2c(c1)C1CN(C)CCC1N2S(=O)(=O)c1ccc(C#N)cc1 (configuration not stated) | 4.76% (inactive) | -11.9 |  | 
6 | COc1cc(OC)cc(C(=O)N2CCN(C(=O)c3ccc(OC)c(OC)c3)CC2)c1 | 2.98% (inactive) | 14.7 |  | 
7 | CCCCn1c(=O)[nH]c(=O)c2c1nc(-c1ccc(-c3ccccc3)cc1)n2C |  | -2.7 | 3.66 µM (active) | 
8 | CCCC(=O)Nc1cccc(Oc2ccc3c(c2)C(=O)NC3=O)c1 |  | -28.1 | 1.46 µM (active) | 
9 | CCCCC1C2C(=O)N(c3ccc(C)cc3)C(=O)C2ON1c1ccccc1 (configuration not stated) | 0.528% (inactive) | 7.09 |  | 
10 | CN=C1S/C(=C\c2ccc(N3CCCC3)c(F)c2)C(=O)N1C | 4.4% [at 9.22 µM] (inactive) | 2.34 |  | 
11 | COc1ccc(C(=O)CSc2ccc3nnc(-c4cccnc4)n3n2)cc1 | -5.62% (inactive) | -3.07 |  | 
12 | N#Cc1ccc(C[C@@H](NS(=O)(=O)c2ccc(C(=O)O)cc2)C(=O)O)cc1 | 16.5% (inactive) | 17.7 |  | 
13 | CCOC(=O)c1[nH]ncc1CN1CCCC(C(=O)c2ccc(SC)cc2)C1 (configuration not stated) | 1.75% (inactive) | 0.969 |  | 
14 | COc1cnc(-c2ccccc2)nc1Oc1ccccc1C |  | -26.8 | 5.17 µM (active) | 
15 | Cc1nn(Cc2ccccc2)c(C)c1NC(=O)CCCn1nc([N+](=O)[O-])c(Cl)c1C | -17.1% (inactive) | -5.3 |  | 
16 | Cc1cc(NC(=O)CSc2nnc(-c3ccco3)n2C)no1 | 5.6% (inactive) | 17.5 |  | 
17 | Cc1cccc(C)c1NC(=O)N1C2CCC1CC(O)(c1cccnc1)C2 (configuration not stated) | 0.613% (inactive) | 9.99 |  | 
18 | CCC1CCCCN1CCCNC(=O)c1ccc(/C=C2/Sc3ccccc3NC2=O)cc1 (configuration not stated) |  | -7.79 | 5.17 µM (active) | 
19 | CC(C)(C)OC(=O)NC(Cc1ccccc1)C(=O)NCCCC(=O)O (configuration not stated) | -11.2% (inactive) | -14.4 |  | 
20 | Cn1nnnc1SCCNCc1ccccc1OCc1ccccc1 | -2.39% (inactive) | 16.4 |  | 
21 | COC(CNC(=O)c1ccc(N2CCC3(CC2)OCCO3)c([N+](=O)[O-])c1)OC | -23.4% (inactive) | -9.81 |  | 
22 | Cc1ccc(-c2c(C(=O)N/N=C/c3c[nH]c4ccccc34)nnn2-c2nonc2N)cc1 |  | -29.2 | 14.6 µM (active) | 

Row | SMILES | lipid storage change, negative = inhibition | cell number change [%] | Potency | outcome
23 | O=C(c1cccc([N+](=O)[O-])c1)N1CCN(c2cccc(Cl)c2)CC1 |  |  |  | inactive
24 | Cc1ccccc1NC(=O)COC(=O)c1ccc(S(=O)(=O)N2CCCC2)cc1 | 9.1% (inactive) | 10.7 |  | 
25 | O=C(Nc1nc2ccccc2[nH]1)c1cccc([N+](=O)[O-])c1 | 5.31% (inactive) | -8.28 |  | 
26 | COCCCn1c(=NC(C)=O)c(C#N)cc2c(=O)n3cccc(C)c3nc21 | 10.7% (inactive) | 0.683 |  | 
27 | CN(C)C(=O)c1cc(C(=O)c2c(F)cccc2F)c[nH]1 |  | -8.76 |  | inactive
28 | O=C(NC1CCCC1)C(c1c(F)cccc1Cl)N(C(=O)c1csnn1)C1CC1 (configuration not stated) |  | -12.9 | 16.4 µM (active) | 
29 | CC(=O)c1ccccn1 | 9.67% (inactive) | 12.7 |  | 
30 | Brc1ccc(CSc2nnc(-c3ccco3)o2)cc1 | 4.11% (inactive) | -8.74 |  | 
31 | COC(=O)c1sccc1N/N=C/c1cccc(Oc2ccccc2)c1 | 10.2% (inactive) | -12.1 |  | 
32 | O=C(Nc1ccc(S(=O)(=O)N2CCOCC2)cc1)c1ccccc1 | -6.47% (inactive) | -4.33 |  | 
33 | CCOC(=O)N1CCC(NCCNC(=O)c2ccco2)CC1 | -7.46% (inactive) | -0.499 |  | 
34 | O=[N+]([O-])c1ccc(CN2CCCCCC2)s1 | -6.35% (inactive) | -8.81 |  | 
35 | c1ccc(CSc2nnc(-c3ccco3)o2)cc1 | 21.4% (inactive) | 29.7 |  | 
36 | CC(C)c1ccc2c(c1)[C@H]1OCC[C@H]1[C@@H](c1cccs1)N2 | 21% (inactive) | -7.55 |  | 
37 | CCSc1nnc(NC(=O)CSc2nnc(-c3c[nH]c4ccccc34)n2C)s1 |  | -1.84 | 2.06 µM (active) | 
38 | CCC(Sc1nc2ccc(C)cc2[nH]1)C(=O)O (configuration not stated) |  | 14.5 | 14.6 µM (active) | 
39 | CCc1ccc(NC(=S)N2CCC(NC(=O)c3ccccc3OC)CC2)cc1 | -7.78% (inactive) | 12.5 |  | 
40 | S=c1[nH]nc(-c2cccs2)n1/N=C/c1cn(-c2ccccc2)nc1-c1ccccc1 | -0.402% (inactive) | -2.97 |  | 
41 | COc1cccc(CN2CCSCC2)c1 | -2.92% (inactive) | 8.55 |  | 
42 | O=C(CCN1C(=O)COc2ccccc21)N1CCN(c2ccccc2)CC1 | -3.53% (inactive) | 0.131 |  | 
43 | Cc1ccc(CNC(=O)C2CCN(c3nnc(N4CCCC4=O)s3)CC2)cc1 | -27.3% (inactive) | 24.8 |  | 
44 | CCC(C)[C@H](NC(=O)NCc1ccccc1Cl)C(=O)O (some centres not stated) |  | -0.143 | 29.1 µM (active) | 

Source: PubChem BioAssay AID2685 (National Center for Advancing Translational Sciences (NCATS), 2010)
